Drawing on PubChem BioAssay (EPA / NIEHS), this text covers outcome and AC50 for 13 molecules.

Molecules are shown by their SMILES. Results filed as inconclusive are left out. The source made the active and inactive calls. The calls were made as follows: active = hit-call score of the fitted dose curve at least 0.9, where 1 is the maximum; inconclusive = response in the unintended direction; inactive = score below 0.9.

Sequence of human Phosphoinositide 3-kinase alpha (PI3Ka), PIK3CA (gene 5290) (P42336 whole entry, looked up): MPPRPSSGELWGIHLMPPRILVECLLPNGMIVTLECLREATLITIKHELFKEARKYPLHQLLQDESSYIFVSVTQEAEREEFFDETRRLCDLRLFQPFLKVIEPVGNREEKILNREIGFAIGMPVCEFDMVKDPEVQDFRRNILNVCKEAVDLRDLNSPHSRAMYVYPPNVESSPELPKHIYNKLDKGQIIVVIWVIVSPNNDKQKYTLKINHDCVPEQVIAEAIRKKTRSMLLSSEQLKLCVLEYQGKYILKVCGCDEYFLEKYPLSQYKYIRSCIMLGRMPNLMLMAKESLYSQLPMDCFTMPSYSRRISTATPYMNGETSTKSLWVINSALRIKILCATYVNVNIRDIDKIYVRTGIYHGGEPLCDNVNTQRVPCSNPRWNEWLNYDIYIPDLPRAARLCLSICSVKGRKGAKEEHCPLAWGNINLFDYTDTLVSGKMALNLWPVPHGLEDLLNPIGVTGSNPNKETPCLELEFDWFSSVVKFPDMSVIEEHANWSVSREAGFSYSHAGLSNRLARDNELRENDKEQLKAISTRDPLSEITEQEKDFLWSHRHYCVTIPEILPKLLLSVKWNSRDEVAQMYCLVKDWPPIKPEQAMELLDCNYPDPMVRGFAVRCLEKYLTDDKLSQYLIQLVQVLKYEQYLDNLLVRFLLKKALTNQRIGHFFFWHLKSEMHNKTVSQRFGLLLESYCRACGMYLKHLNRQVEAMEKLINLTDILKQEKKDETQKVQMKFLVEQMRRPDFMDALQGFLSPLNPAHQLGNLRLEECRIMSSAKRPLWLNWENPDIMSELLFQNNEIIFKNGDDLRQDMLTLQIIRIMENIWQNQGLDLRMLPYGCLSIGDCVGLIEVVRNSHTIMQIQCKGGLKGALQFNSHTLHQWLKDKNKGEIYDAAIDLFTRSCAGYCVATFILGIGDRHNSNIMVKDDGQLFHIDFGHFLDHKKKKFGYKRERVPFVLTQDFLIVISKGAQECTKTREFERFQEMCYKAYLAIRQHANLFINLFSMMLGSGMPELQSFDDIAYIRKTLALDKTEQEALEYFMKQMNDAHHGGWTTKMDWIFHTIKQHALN

One experiment deals with human Phosphoinositide 3-kinase alpha (PI3Ka), PIK3CA (gene 5290) (UniProt P42336). In words: NVS_ENZ_hPI3Ka: NovaScreen (NVS) Enzymatic Assay for human Phosphoinositide 3-kinase alpha (PI3Ka) (AID 2283196). Here is the method:
(§1) NVS_ENZ_hPI3Ka is a biochemical, single-readout assay that uses extracted gene-proteins in a cell-free assay. Measurements were taken 1 hour after chemical dosing in a 384-well plate.NVS_ENZ_hPI3Ka is one of one assay component(s) measured or calculated from the NVS_ENZ_hPI3Ka assay. It is designed to make measurements of enzyme activity, a form of enzyme reporter, as detected with fluorescence intensity signals by Fluorescence and electrophoretic mobility shift technology.Data from the assay component NVS_ENZ_hPI3Ka was analyzed into 1 assay endpoint. This assay endpoint, NVS_ENZ_hPI3Ka, was analyzed in the positive analysis fitting direction relative to DMSO as the negative control and baseline of activity. Using a type of enzyme reporter, loss-of-signal activity can be used to understand changes in the enzymatic activity as they relate to the gene PIK3CA. Furthermore, this assay endpoint can be referred to as a primary readout, because this assay has produced multiple assay endpoints where this one serves a enzymatic activity function. To generalize the intended target to other relatable targets, this assay endpoint is annotated to the kinase intended target family, where the subfamily is phosphoinositol kinase.
(§2) Binding assays used specific radioligands (tritiated, iodinated) with non-radioactive competitive displacement ligands in agonist or antagonist protocols (as indicated) and various reference compounds and inhibitors to titrate specific binding to receptors and transporters. Most enzyme assays (CYPs, kinases, phosphatases, proteases, HDACs) used recombinant protein and specific substrates (fluorescence mostly, some colorimetric and radioactive) and inhibitors, followed by a biochemical separation of substrate and product. All assays for the biochemical HTS were initially run in duplicate at a single concentration (10 uM for CYP450 assays and 25 uM for all others). Assay-chemical combinations meeting a pre-defined threshold (e.g., 30% inhibition and other criteria defined below) were then run in singleton concentration-response format with maximum concentration of 20 uM for CYPs and 50 uM for all others. Each assay was run with positive and negative controls, and concurrent controls on every plate. The follow-up (secondary) screen tested active chemical-pairs in concentration series, as well as a few additional assays not tested in the primary screen, some selected negative inactives, and several cases re-run in the concentration series for confirmatory purposes.
In the case of `CCNc1nc(NC(C)(C)C)nc(SC)n1`, the result was inactive.
On to `CC(C)C1CCC(Cc2ccc(Cl)cc2)C1(O)Cn1cncn1` (centres undefined), for which the molecule was classed as inactive.
The same measure, in the same setting: the entry for `Nc1ccc(-c2ccc(N)c(Cl)c2)cc1Cl` is “inactive”.
As for `COP(=S)(OC)Oc1cc(Cl)c(Cl)cc1Cl`, the molecule was called inactive.
On the same count and under the same terms, the result for `C(=NC1CCCCC1)=NC1CCCCC1` reads “inactive”; that for `O=[N+]([O-])c1ccc2c3c(cccc13)CC2`, “inactive”.
For the molecule `ClCCBr`, the AC50 is 383 nM (active).
Regarding `Cc1ccccc1N`, the result was inactive.
In the case of `COP(=S)(OC)Oc1c(Cl)cc(C)cc1Cl`, the outcome was inactive.

A further experiment deals with human Phosphatase and Tensin Homolog (PTEN), PTEN (gene 5728) (UniProt P60484). The experiment can be described thus: NVS_ENZ_hPTEN: NovaScreen (NVS) Enzymatic Assay for human Phosphatase and Tensin Homolog (PTEN) (AID 2283203). On the procedure: as §1, with “NVS_ENZ_hPTEN” for “NVS_ENZ_hPI3Ka”, “plate.NVS_ENZ_hPTEN” for “plate.NVS_ENZ_hPI3Ka”, “NVS_ENZ_hPTEN,” for “NVS_ENZ_hPI3Ka,”, “PTEN.” for “PIK3CA.”, “phosphatase” for “kinase”, “dual-specific phosphatase.” for “phosphoinositol kinase.”
Sequence of human Phosphatase and Tensin Homolog (PTEN), PTEN (gene 5728) (P60484 whole entry, looked up): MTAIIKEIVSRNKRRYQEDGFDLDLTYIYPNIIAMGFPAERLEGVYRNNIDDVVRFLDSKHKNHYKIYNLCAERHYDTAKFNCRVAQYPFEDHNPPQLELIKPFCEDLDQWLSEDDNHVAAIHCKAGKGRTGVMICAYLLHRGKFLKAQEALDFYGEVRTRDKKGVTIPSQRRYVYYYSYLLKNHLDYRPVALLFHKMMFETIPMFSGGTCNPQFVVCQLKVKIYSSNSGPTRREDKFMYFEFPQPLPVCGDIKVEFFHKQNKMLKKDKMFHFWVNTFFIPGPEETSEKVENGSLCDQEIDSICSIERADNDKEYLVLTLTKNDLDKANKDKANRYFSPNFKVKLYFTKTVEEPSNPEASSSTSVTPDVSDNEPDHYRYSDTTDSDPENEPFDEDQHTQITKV
as §2, with “Assay-chemical combinations meeting a pre-defined threshold (e.g., 30% inhibition and other criteria defined below) were then run in singleton concentration-response format with maximum concentration of 20 uM for CYPs and 50 uM for all others.” left out
For `COC[C@H](C)N(C(=O)CCl)c1c(C)csc1C`, the molecule was classed as inactive.
On the same count and under the same terms, the entry for `COP(=S)(OC)Oc1cc(Cl)c(Cl)cc1Cl` is “inactive”.
As to `O=C(c1ccccc1)C(Cl)Cl`, the AC50 was 14100 nM (active).
Still for that read-out and setting: the result for `CN(CCCC(=O)c1cccnc1)N=O` reads 2.29 nM (active); that for `N#CCc1ccc(Cl)cc1`, 1320 nM (active).

For orientation: AC50 means the concentration at which the activity in the assay is half-maximal.
